Source: PubChem BioAssay AID651610 (Broad Institute, 2012)
The campaign covered roughly 360,000 compounds. About 3,900 (1.1%) were called active. For the sample, actives were picked, then their nearest neighbours and some compounds at random. A number with no mark means an inactive call.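 The calls were made as follows: active = mean replicate inhibition score of at least 50 and every replicate individually at or above 50; inconclusive = only one of the two criteria met; inactive = mean below 50 and not all replicates reaching 50.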

Assay: blockers of JRFL envelope-mediated fusion – HeLa-JRFL effector, CEM21 target cells, luciferase, primary screen (AID 651610);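 also: 0% = plate neutral controls and 100% = maraviroc near 300 nM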
Details: HeLa-JRFL Env/CEM21 cell fusion, hits give high values; at 16.7 µM unless noted

Q: For `C[C@@H]1CN([C@@H](C)CO)C(=O)Cc2cc(NS(=O)(=O)c3cccs3)ccc2O[C@@H]1CN(C)C(=O)Nc1ccc(C(F)(F)F)cc1`, which inhibition is on record?
A: The inhibition was 0.927%.

Q: With `O=C(C[C@H]1CC[C@H](NS(=O)(=O)c2ccccc2)[C@H](CO)O1)NCc1ccncn1` as the molecule, how does the inhibition read?
A: The inhibition was 2.23%.

Q: Which inhibition does the source give for `CCCCn1c(SCc2ncc(-c3ccccc3)o2)nc2cc(S(N)(=O)=O)ccc21` here?
A: The inhibition was 32.4% [at 12.3 µM] (active).

Q: Which inhibition does the source give for `C[C@@H]1CN([C@H](C)CO)C(=O)c2c(c3ccccc3n2C)-c2ccccc2CO[C@H]1CN(C)C(=O)[C@@H](Cc1ccccc1)N(C)C` here?
A: The inhibition was -56.3%.

Q: For `CCOc1ccc(NC(=O)CC2C(=O)N(c3ccccc3)C(=O)N2CCOC)cc1` (centres undefined), which inhibition is on record?
A: Its inhibition is -3.16% [at 12.3 µM].

Q: Which inhibition does the source give for `CCOC(=O)C1=C(c2ccc(OC)cc2)C(=O)c2ccccc2C1=O` here?
A: Its inhibition is 74.3% [at 12.3 µM] (active).

Q: With `C[C@H](CO)N1C[C@H](C)[C@@H](CN(C)S(=O)(=O)c2cn(C)cn2)OCCCC[C@H](C)Oc2ccc(NC(=O)Cc3ccccc3)cc2C1=O` as the molecule, how does the inhibition read?
A: Its inhibition is -9.54%.

Q: With `C[C@H](CO)N1C[C@H](C)[C@H](CN(C)C(=O)NC2CCCCC2)Oc2ccc(NC(=O)c3ccncc3)cc2CC1=O` as the molecule, how does the inhibition read?
A: Its inhibition is -6.85%.

Q: For `CCOC(=O)CNC(=O)N(C)[C@H]1C[C@H]2c3[nH]c4c(-c5ccc6c(c5)OCO6)cccc4c3CCN2C(=O)[C@H]1[C@H](C)O`, which inhibition is on record?
A: The inhibition was -112% [at 12.3 µM].

Q: Which inhibition does the source give for `COCCNc1nc(NCc2ccc(NC(C)=O)cc2)c2sccc2n1` here?
A: The inhibition was -25.8% [at 12.3 µM].

Q: Which inhibition does the source give for `C[C@H](CO)N1C[C@H](C)[C@@H](CN(C)C(=O)CCC(F)(F)F)OCCCC[C@H](C)Oc2ccc(NC(=O)C3CCCCC3)cc2C1=O` here?
A: Its inhibition is -45.1%.

Q: Which inhibition does the source give for `c1ccc2c(c1)OCC(CNc1ncnc3nc[nH]c13)O2` (centres undefined) here?
A: Its inhibition is 72.9% [at 12.3 µM] (active).

Q: For `COc1ccc(CCN2C(=O)C(C)=C(C)C2=O)cc1OC`, which inhibition is on record?
A: The inhibition was -2.55% [at 12.3 µM].

Q: For `C[C@@H]1CCCCO[C@H](CN(C)Cc2ccc(C(F)(F)F)cc2)[C@H](C)CN([C@H](C)CO)C(=O)c2cc(NC(=O)Nc3ccc(F)cc3)ccc2O1`, which inhibition is on record?
A: Its inhibition is 9.27%.

Q: Which inhibition does the source give for `C[C@@H]1CN([C@@H](C)CO)S(=O)(=O)c2ccc(C#CC3CCCC3)cc2O[C@H]1CN(C)S(C)(=O)=O` here?
A: The inhibition was 6.95%.

Q: Which inhibition does the source give for `CC[C@]1(C(=O)OC)[C@H]2C(=O)N(C)C(=O)[C@H]2[C@H]2CN(C)C(=NCc3ccccc3)N21` here?
A: Its inhibition is -17.3% [at 12.3 µM].

Q: With `C[C@@H]1NC(=O)[C@@]2(C)[C@@H](c3ccccc3)[C@H]3COc4ccccc4[C@@H]3N2C1=O` as the molecule, how does the inhibition read?
A: The inhibition was 1% [at 12.3 µM].

Q: Which inhibition does the source give for `CO[C@H]1CN(C)C(=O)c2ccc(NC(C)=O)cc2OC[C@@H](C)N(C(=O)c2ccccn2)C[C@@H]1C` here?
A: The inhibition was 4.28%.

Q: For `Cc1noc(C)c1NC(=O)N(C)C[C@@H]1Oc2ccc(NS(=O)(=O)c3ccc(F)cc3)cc2CC(=O)N([C@@H](C)CO)C[C@H]1C`, which inhibition is on record?
A: The inhibition was -12%.

Q: With `CCCC#Cc1ccc([C@@H]2[C@@H](C#N)N(C(=O)C3CC3)[C@H]2CO)cc1` as the molecule, how does the inhibition read?
A: Its inhibition is -1.11%.

Q: With `Cc1ccc(CN(CC(=O)NC2CCCCC2)C(=O)c2csnn2)cc1` as the molecule, how does the inhibition read?
A: The inhibition was -2.9% [at 12.3 µM].

Q: For `COc1ccccc1S(=O)(=O)N(C)C[C@@H]1Oc2cc(C#CCC3CCCC3)ccc2S(=O)(=O)N([C@H](C)CO)C[C@H]1C`, which inhibition is on record?
A: The inhibition was 34.8%.

Q: For `COc1ccc(-c2cc(-c3ccc(N)cc3)nc(N)c2C#N)cc1OC`, which inhibition is on record?
A: The inhibition was 22.6% [at 12.3 µM].

Q: For `COc1ccc(C(CNC(=O)c2ccc(NS(=O)(=O)c3ccc(F)c(C)c3)cc2)N(C)C)cc1` (centres undefined), which inhibition is on record?
A: Its inhibition is -1.84% [at 12.3 µM].

Q: Which inhibition does the source give for `CCOC(=O)C(C)Oc1cccc2c(=O)n(CC(=O)N3CCc4ccccc43)ccc12` (centres undefined) here?
A: The inhibition was -10.8% [at 12.3 µM].

Q: With `CCCCNC(=O)N(O)C1N(/N=C/c2ccc(N(C)C)cc2)C(=S)SC1(C)C` (centres undefined) as the molecule, how does the inhibition read?
A: Its inhibition is 10.2% [at 12.3 µM].

Q: For `Cc1noc(C)c1NC(=O)N(C)C[C@H]1OCCCC[C@@H](C)Oc2ccc(NS(=O)(=O)c3ccc(Cl)cc3)cc2C(=O)N([C@@H](C)CO)C[C@H]1C`, which inhibition is on record?
A: The inhibition was -65.1%.

Q: For `C[C@H](NC(=O)C[C@@H]1CC[C@H](NC(=O)CN2CCOCC2)[C@H](CO)O1)c1ccccc1`, which inhibition is on record?
A: Its inhibition is -13.9%.

Q: Which inhibition does the source give for `Cc1ccc(C(=O)NC23CC4CC(CC(C4)C2)C3)c(Cl)c1` here?
A: The inhibition was -0.699% [at 12.3 µM].

Q: With `O=C(C[C@H]1CC[C@@H]2NC[C@H](O)COC[C@H]2O1)NCCN1CCCCC1` as the molecule, how does the inhibition read?
A: Its inhibition is 18.8%.

Q: Which inhibition does the source give for `CC1CCCCN1S(=O)(=O)c1ccc(C(=O)Nc2nnc(-c3cccs3)o2)cc1` (centres undefined) here?
A: The inhibition was 80.2% [at 12.3 µM] (active).

Q: Which inhibition does the source give for `CC12C(=O)N(c3ccccc3)C(=O)C1C(c1ccccc1)N1CCCN12` (centres undefined) here?
A: The inhibition was 6.12% [at 12.3 µM].

Q: For `C[C@@H]1CCCCO[C@H](CN(C)C(=O)Nc2ccccc2)[C@H](C)CN([C@@H](C)CO)C(=O)c2cc(N(C)C)ccc2O1`, which inhibition is on record?
A: Its inhibition is -23.9%.

Q: For `CCN1C(=O)[C@H]2[C@@H](c3ccc(C)cc3)N3C(=O)N(c4cccc(Br)c4)C(=O)[C@@]3(CC)[C@H]2C1=O`, which inhibition is on record?
A: Its inhibition is 82.7% [at 12.3 µM] (active).

Q: With `C[C@H]1CN([C@@H](C)CO)S(=O)(=O)c2ccc(Br)cc2O[C@H]1CN(C)Cc1ccccn1` as the molecule, how does the inhibition read?
A: Its inhibition is 16.3%.

Q: Which inhibition does the source give for `O=C(COC(=O)COc1cc(Cl)c(Cl)cc1Cl)NC1CC1` here?
A: Its inhibition is 1.57% [at 12.3 µM].

Q: For `CC1(C(=O)NCc2cccc3ccccc23)CCN1Cc1ccc(-c2ccccc2)o1` (centres undefined), which inhibition is on record?
A: The inhibition was 102% [at 12.3 µM] (active).

Q: Which inhibition does the source give for `COc1ccc(NC(=O)Nc2ccc3c(c2)C(=O)N([C@@H](C)CO)C[C@H](C)[C@@H](CN(C)S(=O)(=O)c2ccc(Cl)cc2)O3)cc1` here?
A: The inhibition was 7.85%.

Q: For `C[C@@H]1CCCCO[C@@H](CN(C)Cc2ccc(C(F)(F)F)cc2)[C@H](C)CN([C@H](C)CO)C(=O)c2cc(NS(=O)(=O)c3ccc(F)cc3)ccc2O1`, which inhibition is on record?
A: The inhibition was 32.9%.

Q: With `C[C@H](CO)N1C[C@H](C)[C@H](CN(C)C)Oc2cc(C#CC3CC3)ccc2S1(=O)=O` as the molecule, how does the inhibition read?
A: Its inhibition is -1.04%.

Q: With `C[C@@H]1CN([C@H](C)CO)C(=O)c2ccccc2-c2ccccc2CO[C@H]1CN(C)C(=O)CCC(F)(F)F` as the molecule, how does the inhibition read?
A: The inhibition was -2.05%.

Q: With `CN(C(=O)CN1C(=O)/C(=C/c2ccc(Cl)cc2)SC1=S)C1CCS(=O)(=O)C1` (centres undefined) as the molecule, how does the inhibition read?
A: Its inhibition is 55.1% [at 12.3 µM] (active).

Q: With `CN(Cc1ccc(F)cc1)C(=O)CN1C(=O)c2ccccc2S1(=O)=O` as the molecule, how does the inhibition read?
A: The inhibition was -26% [at 12.3 µM].

Q: For `Fc1ccc(-n2c(Cc3ccccc3)nnc2SCc2nc(-c3ccc(Cl)cc3)no2)cc1`, which inhibition is on record?
A: The inhibition was 79.7% [at 12.3 µM] (active).
